Laboratory results reported in PubChem BioAssay (NCATS).
Several values for one entry are separate records, joined by “and”; a condition that tells them apart may be missing. Identical values can stand only once. Results filed as inconclusive are left out. Activity calls are given as the source filed them. Unless noted, the call rests on the fitted dose curve; in most records, active means well fitted curve in the direction sought with a large enough effect; inconclusive means small, poorly fitted or top-dose-only effect, or another doubt; inactive means no such curve, though single readings can be large; an effect the other way counts as inactive or inconclusive.

What was measured:
[1] = Cell Viability - MRC5 (AID 434; calls by dose curve;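 further: potency means the concentration at half of the fitted maximal effect; cells exposed to compound for 40 hours at 37 °C; potency reflects cytotoxicity seen as loss of intracellular ATP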); settings: MRC5 lung fibroblast viability, qHTS
Method in brief: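 Decrease in intracellular ATP, quantified by luciferase light output, reflects compound toxicity toward MRC5 cells exposed for 40 hr in complete culture medium. Concentration-response curves, scaled between DMSO and 100 uM tamoxifen, gave AC50 values.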

[2] = Cell Viability - HUV-EC-C (AID 542); settings: HUV-EC-C endothelial cell viability, qHTS; series mostly up to 92.2 µM; further: nearly all actives have a fitted effect of over 35% in size; further: potency means the concentration at half of the fitted maximal effect
Method in brief: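 CellTiter-Glo luminescence measured ATP loss in HUV-EC-C cells (1000/well) after 40 hr compound exposure at 37 °C, in complete culture medium. Concentration-response data were Hill-fitted to give AC50.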

[3] = Cellular Toxicity (caspase-3) HepG2 (AID 654); settings: HepG2 caspase-3 activation, luminescence; series mostly up to 92.2 µM;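 further: cells exposed to compound for 16 hours before reading; 0% = DMSO alone and 100% = caspase signal from 100 µM tamoxifen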
Method in brief: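 Caspase 3/7 activation is measured as a luminescence increase (aminoluciferin substrate) after 16 h compound exposure of human hepatocarcinoma HepG2 cells. AC50 values are Hill fits, scaled between DMSO baseline and 100 uM tamoxifen stimulation.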

[4] = Cellular Toxicity (caspase-3) HUV-EC-C (AID 656); settings: HUV-EC-C cells, caspase-3 activation (apoptosis); series mostly up to 92.2 µM
Method in brief: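 Luminescent caspase-3/7 activation (aminoluciferin substrate cleavage) in HUV-EC-C cells after 16 hr compound exposure, 37°C. Signal normalized to DMSO basal and 100 uM tamoxifen as 100%; AC50 from concentration-response fitted with the Hill equation.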

[5] = Cellular Toxicity (caspase-3) SHSY5Y (AID 657); settings: SH-SY5Y caspase-3 activation; series mostly up to 91.7 µM
Method in brief: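 Luminescent caspase-3/7 readout (aminoluciferin release) in SH-SY5Y cells after 16 h compound exposure in complete medium. Activity scaled between DMSO basal and 10 uM staurosporine as 100%; concentration-response fitted to Hill equation for AC50.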

[6] = Cellular Toxicity (caspase-3) MRC-5 (AID 659); settings: MRC-5 cells, luminescence, normalized: DMSO 0%, 10 µM staurosporine 100%; series mostly up to 91.7 µM
Method in brief: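 Apoptosis readout in MRC-5 cells: luciferase light generated after caspase 3/7 cleaves a peptide-aminoluciferin substrate, measured post 16 hr compound incubation at 37 °C.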

[7] = Cellular Toxicity (caspase-3) Mesangial (AID 660); settings: mesangial cells, normalized: DMSO 0%, 100 µM tamoxifen 100%; series mostly up to 91.7 µM;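 further: combined caspase 3 and 7 activity read by Caspase-Glo luminescence; cells exposed to compound for 16 h before the caspase read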
Method in brief: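 Caspase 3/7 activation measured by Caspase-Glo 3/7 luminescence (20 min, room temperature) following 16 h exposure of mesangial cells (1000/well); AC50 from Hill-equation fit, normalized to DMSO and 100 uM tamoxifen.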

[8] = Cellular Toxicity (caspase-3) SK-N-SH (AID 661); settings: SK-N-SH caspase-3 activation, qHTS, DMSO as zero, staurosporine as full; series mostly up to 91.7 µM
Method in brief: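 Caspase 3/7 activation was read by luminogenic substrate cleavage after 16 hour treatment of SK-N-SH cells. Signal was scaled between DMSO and 10 uM staurosporine, and concentration-response data were fitted with the Hill equation for AC50.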

[9] = Cellular Toxicity (caspase-3) H-4-II-E (AID 663); settings: H-4-II-E rat hepatoma; Potency: caspase-3 activation; series mostly up to 92.2 µM;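 further: cells exposed to compound for 16 hr before readout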
Method in brief: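 Caspase 3/7 activation measured in H-4-II-E cells in complete culture medium after 16 hr treatment at 37 °C, using luciferase-coupled substrate readout; AC50 values come from Hill-equation fits of normalized concentration-response data.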

[10] = Cellular Toxicity (caspase-3) N2a (AID 665); settings: N2a cells, luminescence, normalized: DMSO 0%, 10 µM staurosporine 100%; series mostly up to 92.2 µM;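 further: compound exposure lasted 16 h at 37 °C before readout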
Method in brief: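 Caspase-3/7 activation measured as luminescence from Caspase-Glo reagent (1 h, room temperature) after 16 h compound exposure of mouse N2a cells. AC50 values from Hill-equation concentration-response, scaled between DMSO and 10 uM staurosporine.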

[11] = Cellular Toxicity (caspase-3) NIH 3T3 (AID 666); settings: NIH 3T3 caspase-3 activation, apoptosis/toxicity, 0% DMSO, 100% is 100 µM tamoxifen; series mostly up to 92.2 µM;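 further: 0% = DMSO basal and 100% = 100 µM tamoxifen stimulation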
Method in brief: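 Caspase-Glo 3/7 luminescence reported caspase activation in 1000 NIH 3T3 cells/well after 16 h compound exposure at 37 C. DMSO set basal and 100 uM tamoxifen set 100% stimulation; concentration-response modeled with the Hill equation for AC50.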

[12] = Cellular Toxicity (caspase-3) Renal Proximal Tubule (AID 667); settings: renal proximal tubule cells, primary cells freshly taken from rat; Potency: caspase-3 activation; series mostly up to 91.7 µM;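 further: cells exposed to compound for 16 hours at 37 °C before detection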
Method in brief: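 Luminescent caspase 3/7 signal from peptide-aminoluciferin cleavage measures apoptosis in freshly isolated rat kidney proximal tubule cells after 16 h compound exposure. Concentration-response data are normalized to DMSO and 10 uM staurosporine, and AC50 values come from Hill equation fits.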

[13] = MultiTox-Fluor Cytotoxicity Assay - LYMP1-001 - Dead Cells (AID 946); settings: LYMP1-001 lymphoblastoid cells, dead-cell protease fluorescence; series mostly up to 92.2 µM
Method in brief: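 Cytotoxicity as increased dead-cell protease fluorescence (bis-AAF-R110, 485/520 nm), read 60 min after MultiTox-Fluor reagent. Human lymphoblastoid line exposed 16 h; Hill-fitted AC50, with DMSO as 0% and 15 uM tetraoctylammonium bromide as 100%.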

[14] = MultiTox-Fluor Cytotoxicity Assay - LYMP1-003 - Dead Cells (AID 961); settings: LYMP1-003 lymphoblastoid cells, dead-cell protease fluorescence; series mostly up to 92.2 µM; further: nearly all actives have a fitted effect of over 70% in size; further: potency means the concentration at half of the fitted maximal effect
Method in brief: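 Dead-cell protease release, detected as bis-AAF-R110 fluorescence at 485/520 nm, was measured in LYMP1-003 cells after 16 h compound treatment at 37 C. AC50 values came from Hill-modeled qHTS curves normalized to DMSO (0%) and 15 uM tetraoctylammonium bromide (100%).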

[15] = MultiTox-Fluor Cytotoxicity Assay - LYMP1-003 - Live Cells (AID 962); settings: LYMP1-003 lymphoblastoid cells, MultiTox-Fluor live-cell protease fluorescence; series mostly up to 92.2 µM;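 further: 0% = DMSO only and full loss = 92 µM tetraoctylammonium bromide; cytotoxic hits lower the live-cell protease signal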
Method in brief: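 Live-cell protease activity (GF-AFC substrate, 405/510 nm, 60 min at room temperature) after 16 h, 37 C compound exposure of human lymphoblastoid LYMP1-003 cells; concentration-response fitted to the Hill equation for AC50.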

[16] = Cell Viability - LYMP1-003 - Assay at 24 hr (AID 963); settings: LYMP1-003 lymphoblastoid cell viability; series mostly up to 92.2 µM;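 further: plate controls were DMSO only for no effect and tetraoctylammonium bromide positive control for full effect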
Method in brief: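 Concentration-response qHTS: ATP loss measured by CellTiter-Glo luminescence after 24 h compound exposure at 37 C. Cells were LYMP1-003 human lymphoblastoid, 2500 per well. AC50 derived via standard Hill equation modeling.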

[17] = qHTS Assay for Identification of Small Molecule Inducers of Hypoxia Response (AID 2120; active means well fitted curve in the direction sought with a large enough effect in the signal ratio, with a control signal flat, not every such curve was filed as active; the % refers to the signal ratio; further: 0% is about no effect); settings: hypoxia response reporter cells, beta-lactamase ratio readout; series mostly up to 104 µM
Method in brief: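 Reporter induction read as the CCF4 blue/green (460nm/530nm) emission ratio after 2.5 h dye loading at room temperature. ME-180 HRE-beta-lactamase cells received titrated compounds for 17 h at 37 degrees Celsius; AC50 values derived.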

[18] = molecular target: Peroxisome proliferator-activated receptor alpha (Homo sapiens) (UniProt Q07869); test: qHTS assay for small molecule agonists of the peroxisome proliferator-activated receptor alpha (PPARalpha) signaling pathway (AID 651778); settings: PathHunter PPARalpha complementation, chemiluminescence, 6 h; max response: active compounds read high; further: % of control where 0% means no effect
Peroxisome proliferator-activated receptor alpha (Homo sapiens), sequence (Q07869 whole entry, looked up): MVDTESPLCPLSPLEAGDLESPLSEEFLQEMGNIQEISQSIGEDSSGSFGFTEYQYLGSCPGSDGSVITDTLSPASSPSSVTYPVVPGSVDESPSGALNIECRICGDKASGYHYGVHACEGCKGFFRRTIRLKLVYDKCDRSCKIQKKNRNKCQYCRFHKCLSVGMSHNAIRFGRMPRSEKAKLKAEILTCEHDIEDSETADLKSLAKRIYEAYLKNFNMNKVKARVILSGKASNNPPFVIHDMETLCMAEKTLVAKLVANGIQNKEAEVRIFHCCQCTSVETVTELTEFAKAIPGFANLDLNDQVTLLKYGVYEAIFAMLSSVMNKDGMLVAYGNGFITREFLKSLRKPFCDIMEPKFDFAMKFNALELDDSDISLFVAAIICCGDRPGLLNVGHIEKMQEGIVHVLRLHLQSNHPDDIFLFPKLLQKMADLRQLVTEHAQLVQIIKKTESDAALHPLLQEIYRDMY
Method in brief: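 Cells plated at 2,000/well and held overnight at 37 C, 5% CO2, then compound added by pin tool for 6 hr; after PathHunter detection reagent and 60 min at room temperature, chemiluminescence from enzyme complementation was read.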

[19] = qHTS assay for small molecule agonists of the antioxidant response element (ARE) signaling pathway measured by Nrf2-dependant transcriptional activity - cell viability counter screen (AID 720653; active means well fitted curve in the direction sought with a large enough effect in the repeat runs; an effect the other way counts as inactive or inconclusive; further: on the % scale 0 is the no-effect control and ±100 the full control effect); settings: ARE-bla HepG2 viability, CellTiter-Glo ATP luminescence, 16 h; max response: active compounds read low
Method in brief: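 ARE-bla HepG2 cells (2,000/well) rested 5 hrs at 37C/5% CO2, then exposed to compounds in DMSO for 16 hrs. Viability was read in the same wells as intracellular ATP by luminescence, 30 min at room temperature after reagent addition.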

[20] = qHTS assay for cell viability of the p53RE-bla HCT-116 cell line (AID 743292); settings: p53RE-bla HCT-116 viability, ATP luminescence, 16 h; series mostly up to 95 µM; further: on the % scale 0 is the no-effect control and ±100 the full control effect; nearly all actives have a fitted effect of over 55% in size
Method in brief: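 Viability of compound-treated p53RE-bla HCT-116 cells is taken from ATP-dependent luciferase luminescence. Treatment lasts 16 h at 37 C after a 5 h settling period; detection follows 30 min at room temperature.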

Brc1cc(Br)c(Oc2cc(Br)c(Br)cc2Br)cc1Br
inactive: Potency [1] > 92 µM | Potency [2] | Potency [3] | Potency [4] | Potency [5] | outcome [6] | outcome [7] | outcome [8] | Potency [9] | outcome [10] | outcome [11] | Potency [12] | Potency [13] | Potency [14] | Potency [15] | Potency [16] | Potency [17] | max response [18] -1.94% | max response [19] -7.08% | Potency [20]

O=C(O)c1ccc([N+](=O)[O-])cc1
inactive: Potency [1] > 92 µM | Potency [2] | Potency [3] | Potency [4] | Potency [5] | outcome [6] | outcome [7] | outcome [8] | Potency [9] | outcome [10] | outcome [11] | Potency [12] | Potency [13] | Potency [14] | Potency [15] | Potency [16] | Potency [17] | max response [18] -2.26% and 0.632% | max response [19] -7.35% and -20.8% | Potency [20]

Nc1ccccc1O
inactive: Potency [1] > 92 µM | Potency [2] | Potency [3] | Potency [4] | Potency [5] | outcome [6] | outcome [7] | outcome [8] | Potency [9] | outcome [10] | outcome [11] | Potency [12] | Potency [13] | Potency [16] | Potency [17] | max response [18] -1.39% | max response [19] -24.7% | Potency [20]
active: Potency [14] 10 µM

Cc1cc(-c2ccc(N=Nc3cc(S(=O)(=O)O)c4ccccc4c3N)c(C)c2)ccc1N=Nc1cc(S(=O)(=O)O)c2ccccc2c1N
inactive: Potency [1] > 92 µM | Potency [3] | Potency [4] | Potency [5] | outcome [6] | outcome [7] | outcome [8] | Potency [9] | outcome [10] | outcome [11] | Potency [12] | Potency [13] | Potency [15] | Potency [16] | Potency [17] | max response [18] -11.9% | max response [19] -27.3%
active: Potency [2] 25.1 µM

O=C=Nc1ccc(Cl)c(Cl)c1
inactive: Potency [3] | Potency [4] | Potency [5] | outcome [6] | outcome [7] | outcome [8] | Potency [9] | outcome [10] | outcome [11] | Potency [12] | Potency [15] | Potency [16] | Potency [17] | max response [18] 21.6% | max response [19] -6.45% | Potency [20]

O=C1OC(=O)c2ccccc21
inactive: Potency [1] > 92 µM | Potency [2] | Potency [3] | Potency [4] | Potency [5] | outcome [6] | outcome [7] | outcome [8] | Potency [9] | outcome [10] | outcome [11] | Potency [12] | Potency [13] | Potency [14] | Potency [15] | Potency [16] | Potency [17] | max response [18] 5.7% | max response [19] -7.68% | Potency [20]

CC(C)(C)C(=O)C1C(=O)c2ccccc2C1=O
inactive: Potency [1] > 92 µM | Potency [2] | Potency [3] | Potency [4] | Potency [5] | outcome [6] | outcome [7] | outcome [8] | Potency [9] | outcome [10] | outcome [11] | Potency [12] | Potency [13] | Potency [14] | Potency [15] | Potency [16] | Potency [17] | max response [18] 0.134% | max response [19] -24.2% | Potency [20]

O=C1c2ccccc2C(=O)C1(O)O
inactive: Potency [2] | Potency [3] | Potency [4] | Potency [5] | outcome [6] | outcome [7] | outcome [8] | Potency [9] | outcome [10] | outcome [11] | Potency [12] | Potency [13] | Potency [14] | Potency [15] | Potency [16] | Potency [17] | max response [18] 0.0449% | max response [19] -29.9% | Potency [20]
active: Potency [1] 44.8 µM

CC/C=C/C/C=C/C/C=C/CCCCCCCC(=O)OCC
inactive: Potency [1] > 92 µM | Potency [2] | Potency [3] | Potency [4] | Potency [5] | outcome [6] | outcome [8] | Potency [9] | outcome [10] | outcome [11] | Potency [12] | Potency [13] | Potency [15] | Potency [16] | Potency [17] | max response [18] 19.5% | max response [19] -18.4% | Potency [20]
active: Potency [14] 50.1 µM
